High-throughput results (PubChem)
HCV inhibitor = qHTS Assay for Inhibitors of Hepatitis C Virus (HCV); actives 3.4% (n = 340,000); Potency, µM (highest dose often 41.8 µM), most hits filed as inhibitors; Huh7.5.1 HCVcc-Cre infection, luciferase reporter, 44 h
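A cell-based infection assay in which seeded cells (1,000 per well) receive test compound after 4 h, are inoculated with HCVcc-Cre at approximately 0.5 moi, and are incubated 44 h before luminescence detection.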
SARS PLpro yeast = qHTS of Yeast-based Assay for SARS-CoV PLP; S. cerevisiae expressing SARS-CoV PLpro, growth rescue; Potency, µM (doses to about 32.9 µM), actives largely listed as activators; actives 0.19% (n = 330,000); calls by dose curve; further: nearly all actives have a fitted effect of over 55% in size
FMDV inh = High Throughput Screening for Foot and Mouth Disease Virus Antivirals. FMDV antiviral cell-based qHTS. actives 1.2% (n = 410,000). Potency, µM (highest dose often 57.9 µM), hits mostly inhibitors; calls by dose curve; tested in HEK293T cells; further: read-out not given here; nearly all actives have a fitted effect of over 45% in size
LASV entry inh = qHTS for Inhibitors of binding or entry into cells for Lassa Virus; Lassa virus pseudotype entry inhibition, cell reporter; Potency, µM (doses to about 37.9 µM), actives largely listed as inhibitors; actives 1.2% (n = 300,000); calls by dose curve; tested in HEK293 cells; further: nearly all actives have a fitted effect of over 50% in size
HCMV inh = qHTS Assay for inhibitors of the human cytomegalovirus (HCMV); HFF cells, HCMV-luciferase reporter, 72 h; stronger effect = lower value; activity change, negative = inhibition, % at 57.5 µM; AID 1259415, 2018; actives 4.5% (n = 410,000); in the data active means activity change below about -60%; inconclusive means no clear call, values can overlap the other calls; inactive means above about -39%
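Two compound doses tested in HFFs infected with HCMV-luciferase, MOI 1 PFU/cell, 72 h at 37C. Lysate luminescence read with OneGlo; data normalized against buffer-only and 10uM Salinomycin inhibitor controls.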
Marburg entry inh = qHTS for inhibitors of binding or entry into cells for Marburg Virus. Marburg virus pseudotyped entry inhibition, cell reporter. Potency, µM (highest dose often 37.8 µM), hits mostly inhibitors. actives 1.8% (n = 300,000). AID 540276, 2011; calls by dose curve; tested in HEK293 cells
HCV inh confirm = qHTS Assay for Inhibitors of Hepatitis C Virus (HCV): Confirmation Assay for Cherry-picked Compounds; shares compounds with HCV inhibitor; HCVcc-Cre infectious virus cell assay, luciferase, inhibition; Potency, µM (doses to about 41.8 µM), hits mostly inhibitors; actives 78% (n = 640); further: nearly all actives have a fitted effect of over 80% in size
HCV cytotox = qHTS Assay for Inhibitors of Hepatitis C Virus (HCV): Cytotoxicity Counterscreen for Cherry-picked Compounds | shares compounds with HCV inhibitor | HCV host cell line cytotoxicity counterscreen | Potency, µM (titrated, usually from 41.8 µM), usual class: inhibitors | actives 22% (n = 640) | AID 720576, 2013;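 further: 44 h compound exposure; nearly all actives have a fitted effect of over 55% in size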
Of the large screens only hits and unclear results are named; the others gave an inactive call (follow-up assays come after a bar, where shown). An excerpt weighted towards active compounds, which were near 8% of everything screened. Unless noted, the call rests on the fitted dose curve; in most records, active means well fitted curve in the direction sought with a large enough effect; inconclusive means small, poorly fitted or top-dose-only effect, or another doubt; inactive means no such curve, though single readings can be large; an effect the other way counts as inactive or inconclusive.

C/C(=N/Nc1nc(-c2ccccc2)cc(-c2ccc(F)cc2)n1)c1cccc(N)c1	HCV inhibitor 8.9µM, LASV entry inh inconclusive | HCV inh confirm 14µM | HCV cytotox inconclusive
COCCCNCCOCCOc1ccccc1-c1ccccc1	HCV inhibitor 7.9µM, LASV entry inh inconclusive, Marburg entry inh inconclusive | HCV inh confirm inconclusive | HCV cytotox inconclusive
CC(C)CCn1nnnc1CN1CCN(C(c2ccccc2)c2ccccc2)CC1	HCV inhibitor inconclusive, FMDV inh inconclusive (no result: LASV entry inh, Marburg entry inh)
O=C(NCCCO)/C(=C/c1ccc(-c2cccc([N+](=O)[O-])c2)o1)NC(=O)c1ccccc1	Marburg entry inh inconclusive
CCOC(=O)C1CCN(C(=O)C2COc3ccccc3C2)CC1 (centres undefined)	none (no result: HCV inhibitor, SARS PLpro yeast, Marburg entry inh)
C/C(=N\Nc1ccc2nncn2n1)c1ccccn1	HCV inhibitor 2µM, LASV entry inh inconclusive, HCMV inh -96, Marburg entry inh inconclusive | HCV inh confirm 5.6µM | HCV cytotox inconclusive
Cc1ccc2c(c1)[C@H]1[C@H](CO2)[C@H](c2ccccc2)[C@]2(C)C(=O)N(Cc3ccc(F)cc3)CC(=O)N12	HCV inhibitor inconclusive, FMDV inh inconclusive (no result: LASV entry inh, Marburg entry inh) | HCV inh confirm inconclusive | HCV cytotox inactive
Cn1c(N)c(C(=O)COC(=O)c2cccc(S(=O)(=O)N3CCCCC3)c2)c(=O)n(C)c1=O	Marburg entry inh inconclusive
CCOC(=O)c1ccc(NC(=O)CN2CCc3ccccc3C2)cc1	none
COc1cc2cc3c4cc(OC)c(OC)cc4cc[n+]3c(C)c2cc1OC	none (no result: HCV inhibitor, SARS PLpro yeast, LASV entry inh, HCMV inh, Marburg entry inh)
Cc1c(C=O)c2ccccn2c1C(=O)c1cccc([N+](=O)[O-])c1	HCV inhibitor inconclusive
Cc1cccc(NC(=O)C(NS(=O)(=O)c2ccc3c(c2)oc(=O)n3C)C(C)C)c1 (centres undefined)	none (no result: HCV inhibitor, SARS PLpro yeast)
CCOc1ccccc1NC(=O)CCc1c(C)nc2c(c(C)nn2-c2ccccc2)c1C	FMDV inh inconclusive (no result: HCV inhibitor, SARS PLpro yeast)
COc1ccc(N2CCN(S(=O)(=O)c3ccc4c(c3)CCCN4C(C)=O)CC2)cc1	none (no result: HCV inhibitor, SARS PLpro yeast, Marburg entry inh)
Cc1ccc(C)c(NC(=O)Cn2c(=O)n(CC3CCCO3)c(=O)c3ccccc32)c1 (centres undefined)	none (no result: HCV inhibitor, SARS PLpro yeast)
CCN1CCN(c2ccc(NC(=O)c3cccc(OCc4ccccc4)c3)cc2)CC1	HCV inhibitor 4.5µM, Marburg entry inh inconclusive | HCV inh confirm 8.9µM | HCV cytotox inactive
Cc1ccc(NC(=O)C(=O)NCCc2csc3nc(-c4ccccc4C)nn23)cc1Cl	none (no result: HCV inhibitor, SARS PLpro yeast, Marburg entry inh)
COCCN(C(=O)COC(=O)/C=C/c1ccc(OC)c(OC)c1)c1c(N)n(Cc2ccccc2)c(=O)[nH]c1=O	HCV inhibitor inconclusive | HCV inh confirm inconclusive | HCV cytotox inactive
OCCNc1nc(Nc2ccccc2)nc2ccccc12	HCV inhibitor inconclusive, Marburg entry inh inconclusive
S=C(S)N1CCCC1	HCV inhibitor inconclusive, LASV entry inh inconclusive, Marburg entry inh inconclusive (no result: SARS PLpro yeast) | HCV inh confirm 25µM | HCV cytotox 28µM
Fc1ccc(CNc2cc(-c3ccccc3)nc3nncn23)cc1	FMDV inh inconclusive, HCMV inh inconclusive, Marburg entry inh inconclusive (no result: HCV inhibitor, SARS PLpro yeast)
COc1ccc2c(c1)c1c(c(=O)n(-c3ccc(C)cc3)c(=O)n1CC(=O)N1CCCC1)n2C	LASV entry inh inconclusive (no result: HCV inhibitor, SARS PLpro yeast, Marburg entry inh)
COC(=O)c1ccc2c(c1)C(C)(C)C(/C=C/c1ccc(O)cc1)=[N+]2C	HCV inhibitor 2.2µM, FMDV inh 10µM, LASV entry inh inconclusive, HCMV inh -102, Marburg entry inh inconclusive | HCV inh confirm 5µM | HCV cytotox 8.9µM
Cc1ccc(-c2csc(Cc3nc(-c4cc5ccccc5oc4=O)cs3)n2)cc1	HCV inhibitor 5µM, HCMV inh -80, Marburg entry inh inconclusive (no result: FMDV inh) | HCV inh confirm 5µM | HCV cytotox 6.3µM
O=C(CSc1nc2ccc(F)cc2c(=O)n1-c1ccccc1)Nc1ccc2c(c1)CCC2	HCMV inh inconclusive (no result: HCV inhibitor, SARS PLpro yeast, LASV entry inh, Marburg entry inh)
COc1ccc(CN2CCC(N(CCc3ccccc3)Cc3ccccc3)CC2)c(OC)c1	HCV inhibitor 2.5µM, FMDV inh 18µM, HCMV inh -99, Marburg entry inh inconclusive (no result: LASV entry inh) | HCV inh confirm 7µM | HCV cytotox inconclusive
CCOC(=O)NN=C1C[C@@H](O)[C@@H](O)[C@@H]2[C@H]3C(=O)N(Cc4ccc5c(c4)OCO5)C(=O)[C@@H]3CC[C@@H]12	none (no result: HCV inhibitor, SARS PLpro yeast, FMDV inh, LASV entry inh, HCMV inh)
CCOc1ccc(CCNC(=O)c2cc3sccc3n2C)cc1OCC	HCV inhibitor 6.3µM, FMDV inh inconclusive, Marburg entry inh 7.1µM | HCV inh confirm 14µM | HCV cytotox inconclusive
O=C(CCl)Nc1ccc(-c2ccccc2)cc1	HCV inhibitor 3.2µM, FMDV inh 22µM, LASV entry inh 10µM, Marburg entry inh inconclusive | HCV inh confirm 6.3µM | HCV cytotox 8.9µM
